Compound activity deposited in PubChem by National Center for Advancing Translational Sciences (NCATS).
The list is not random: actives were taken first. Their share in the collection is about 7.3%.
HCMV inh = blocks human cytomegalovirus replication. 410,000 tested, 4.5% active. HFF cells, HCMV-luciferase reporter, 72 h; stronger effect = lower value. activity change, negative = inhibition, % at 57.5 µM; in the data active = activity change below about -60%; inconclusive = no clear call, values can overlap the other calls; inactive = above about -39%
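Human foreskin fibroblasts infected with luciferase-reporter HCMV at MOI 1 PFU/cell, compounds at two doses. Luciferase measured 72 h post infection; normalized to buffer-only basal and Salinomycin (10uM) controls.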
Vaccinia Venus = vaccinia inhibition (Venus reporter) | Vaccinia virus Venus reporter expression, fluorescence | Potency, µM (series often up to 36.5 µM), inactives show at the highest dose activity change, negative = inhibition, most hits filed as inhibitors | 330,000 tested, 0.46% active; calls by dose curve; tested in A549 cells; also: potency is read from the fitted curve at half-maximal effect; nearly all actives have a fitted effect of over 30% in size
HCV inhibitor = inhibitors of hepatitis C virus infection. Huh7.5.1 HCVcc-Cre infection, luciferase reporter, 44 h. Potency, µM (titrated, usually from 41.8 µM), for the others: at the highest dose activity change, negative = inhibition, hits mostly inhibitors. 340,000 tested, 3.4% active. AID 651820; active = well fitted inhibition curve with a large enough effect; inconclusive = small, poorly fitted or top-dose-only effect, or another doubt; inactive = no such curve, though single readings can be large or run the other way; also: potency is read from the fitted curve at half-maximal effect
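Whole-lifecycle infectious HCVcc-Cre system; cells 1,000/well, compound then virus (~0.5 moi) added 4 h after plating, 44 h culture. Luciferase read 15 sec following 15 min substrate incubation, room temp.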
VACV mCherry inh = vaccinia inhibition (mCherry reporter); Vaccinia virus mCherry reporter infection, fluorescence; Potency, µM (highest dose often 36.5 µM), for inactives: at the top dose activity change, negative = inhibition, actives largely listed as inhibitors; 310,000 tested, 0.63% active; AID 720579; calls by dose curve; tested in A549 cells; also: potency is read from the fitted curve at half-maximal effect; nearly all actives have a fitted effect of over 35% in size
FMDV inh = antivirals against foot and mouth disease virus; FMDV antiviral cell-based qHTS; Potency, µM (doses to about 57.9 µM), for the others: at the top dose activity change, negative = inhibition, most hits filed as inhibitors; 410,000 tested, 1.2% active; AID 1159524; calls by dose curve; tested in HEK293T cells; also: read-out not given here; potency is read from the fitted curve at half-maximal effect; nearly all actives have a fitted effect of over 45% in size
Active calls of the source: *; i = inactive; ? = inconclusive; nt = no result shown; [ ] = remark or other dose. % is scaled to controls: 0 for no effect and ±100 for the full control effect.

SMILES	HCMV inh	Vaccinia Venus	HCV inhibitor	VACV mCherry inh	FMDV inh
O=C(c1ccc([N+](=O)[O-])cc1)N1CCN(Cc2ccccc2)CC1	37	-9%	6%	-1%	-22%
CCN(CC)c1ccc(-c2nn3c(-c4n[nH]c5c4CCC5)nnc3s2)cc1	35	?	7.9µM*	nt	-27%
COc1ccc(CCNc2ncnc3c2c(-c2ccccc2)cn3-c2cccc(Cl)c2)cc1OC	25	-11%	nt	-19%	25µM*
C/C(=N\NC(=O)c1ccc(Cl)c(Cl)c1)c1ccccn1	-99*	?	0.56µM*	1.3µM*	15%
Cc1cccc(NC(=S)NCCc2ccccc2)n1	-72*	-14%	-25%	?	21%
COc1cccc(S(=O)(=O)N2CCN(c3nc(-c4cccs4)nc4ccccc34)CC2)c1	nt	-11%	nt	-5%	nt
COc1ccc(C2CC(c3ccccc3Br)=NN2c2ccc(S(N)(=O)=O)cc2)cc1 (stereo unspecified)	18	?	11µM*	?	0%
CN(C(=O)CSc1nc2ccccc2n1CC(=O)N(C)c1ccc(F)cc1)c1ccccc1	-2	-6%	nt	-3%	-15%
CCOc1ccc(N(CC)S(=O)(=O)N2CCCC(C(=O)Nc3ccc(NC(C)=O)cc3)C2)cc1 (stereo unspecified)	-6	-11%	nt	-12%	-28%
CNC(=S)N1CCN(CCNC2=CC(=O)CC(C)(C)C2)CC1	-22	nt	3%	nt	-9%
CC[C@]12c3[nH]c4cc(-c5ccco5)ccc4c3CCN1C(=O)[C@@H](CC(=O)NCc1ccco1)C[C@@H]2C(=O)N1CCN(C(=O)c2ccco2)CC1	-19	?	-16%	-18%	-12%
COC(=O)c1ccc(C)c(NS(=O)(=O)c2ccc(OC)cc2)c1	-91*	?	-21%	?	35%
COc1cc(C#Cc2c(-c3cncn3C)n(C)c3ccc(-c4cc(OC)c(OC)c(OC)c4)cc23)cc(OC)c1	-3	11µM*	11µM*	?	-11%
O=C1c2cccc(OCC(=O)N3CCCc4ccccc43)c2CCN1Cc1cccnc1	-61*	-29%	?	?	28µM*
CCC(=O)NC1Cc2ccccc2C(c2ccccc2)C1 (stereo unspecified)	nt	-6%	nt	-15%	-8%
O=C(/C=C/c1ccc(F)cc1)NC(=S)N1CCCCC1c1cccnc1 (stereo unspecified)	-11	-5%	-6%	?	14%
COc1ccc(C2=NCC(CSc3nnc(-c4ccc5c(c4)OCO5)o3)S2)cc1 (stereo unspecified)	0	nt	?	nt	?
Cc1ccc(N(Cc2ccccc2)C(=O)c2ccc(C)c(S(=O)(=O)N3CCOCC3)c2)cc1	?	nt	32µM*	nt	53%
Cc1cc(C(=O)NCc2nc(-c3cccc(NC(=O)c4ccccc4)c3)oc2C)nc(C)n1	nt	-5%	nt	-12%	?
CC/C(=N/Nc1ccccc1Cl)c1cnnc(-c2ccccc2)n1	-30	nt	?	nt	15%
CN(Cc1cccs1)c1ncnc2sccc12	-78*	nt	11µM*	nt	?
Cc1cccc(C)c1Nc1c(-c2ccccn2)nc2c(C)cccn12	-69*	-13%	nt	-10%	-24%
CC(C)Oc1cccc(C(=O)C2CCCN(Cc3cccn3-c3cccnc3)C2)c1 (stereo unspecified)	4	nt	11µM*	nt	-21%
Cc1ccc2nc(NC(=O)c3ccc(OCC4CCCO4)cc3)sc2c1 (stereo unspecified)	-84*	-11%	8.9µM*	-17%	?
O=C1c2cccc3cc([N+](=O)[O-])cc(c23)C(=O)N1CCN1CCCC1	-100*	?	1.1µM*	0.32µM*	-1%
SMILES	HCMV inh	Vaccinia Venus	HCV inhibitor	VACV mCherry inh	FMDV inh
COc1cc(-c2cccc(OC)c2OC)cc2c1OCCN(Cc1cn[nH]c1-c1ccc(Cl)cc1)C2	nt	-26%	nt	-9%	-17%
CCC(=O)N1CCc2cc(OC)c(OC)cc2C1COc1ccc(C(=O)OC)cc1 (stereo unspecified)	30	nt	?	nt	?
CCc1cc(C(=O)OC)c(NC(=O)CCCC(=O)O)s1	36	-10%	27%	nt	-8%
C=CCNC(=O)c1ccccc1NC(=O)c1ccc(Cl)c(S(=O)(=O)Nc2cc(C)ccc2C)c1	-18	?	13µM*	i	52%
COc1cc(NC(=O)CN2C(=O)C(=O)N(C3CCCC3)C2=O)cc(OC)c1	-99*	nt	-21%	nt	-15%
c1ccc2nc3c(nc2c1)c1ccccc1n3CCN1CCOCC1	-11	nt	?	nt	-3%
O=C(COc1cccc2ccccc12)N/N=C/C=C/c1ccccc1	-62*	nt	2%	nt	-15%
O=C(N/N=C1/CCc2ccccc21)C1CC1	113	-6%	7%	i	54%
Cc1ccccc1-c1ccc(CN2CCc3nnc(C(NS(C)(=O)=O)C(C)C)n3CC2)cc1 (stereo unspecified)	nt	-18%	nt	-4%	-15%
COc1ccc(-c2cc(NC=O)c3ncc(-c4ccc(OC)c(OC)c4)n3c2)c(OC)c1	-74*	?	nt	-22%	-36%
O=C(CCNS(=O)(=O)c1cccc2nsnc12)Nc1ccc(F)cc1	-2	-10%	nt	-5%	10%
COc1ccc(NC(=O)c2cc3ccccc3cc2OC)cc1	174	?	8.9µM*	-23%	14%
COc1ccc(-c2coc3c(C(=O)Nc4cccnc4)cccc23)c(C)c1	?	-22%	nt	9%	20µM*
c1cncc(-c2nc(NCC3CCCO3)c3ccccc3n2)c1 (stereo unspecified)	nt	-2%	?	i	3%
COc1cc2c(cc1OC)C(COc1ccccc1OC)N(C(=O)c1ccc(S(=O)(=O)N3CCCC3)cc1)CC2 (stereo unspecified)	-9	-7%	nt	-10%	-16%
O=C(c1ccc(Cn2cc(Cl)c([N+](=O)[O-])n2)cc1)N1CCN(Cc2ccccc2)CC1	-3	nt	11µM*	nt	?
CN(C)c1ccc(C=O)cc1[N+](=O)[O-]	nt	-14%	nt	-14%	nt
Cc1ccccc1-n1c(SCC(=O)c2ccccc2)nnc1-c1ccc(F)cc1	?	-15%	nt	-18%	26%
COc1ccc(/C=C/C(=O)Nc2ccc3nc4c(c(Nc5ccc(OC)c(OC)c5)c3c2)CCCC4)cc1	-99*	?	nt	?	-19%
COc1ccc(N2CCN(C(=O)CN3C(=O)COc4ccc(S(=O)(=O)N5CCC(C)CC5)cc43)CC2)cc1	1	-3%	nt	-1%	1%
Cc1ccc(C)c(N2CCN(C(=O)c3ccc(CSc4nc5ccncc5[nH]4)cc3)CC2)c1	?	-20%	?	-15%	18µM*
COc1ccc(CCNC(=S)Nc2ccccc2)cc1	-35	nt	?	nt	27%
CCc1nc(N2CCN(C(=O)CCl)CC2)c2c3c(sc2n1)CC(C)CC3 (stereo unspecified)	-10	-28%	?	-3%	?
COc1ccc(S[C@]2(C(=O)N3CCCC3)CC(=O)N(c3ccc4ccccc4c3)[C@@H]2c2ccc(OC)cc2)cc1	22	nt	nt	nt	nt
COc1ccc(C)cc1NC(=O)NNC(=O)c1ccoc1C	32	1%	18%	-5%	0%
Cc1c(CCOC(=O)C23CC4(C)CC(C)(CC(C)(C4)C2)C3)sc[n+]1CC(=O)c1ccccc1	-100*	?	12%	?	28µM*
Cc1cccc(Nc2nc(NCc3ccco3)c3ccccc3n2)c1	-95*	13µM*	6.3µM*	?	28µM*
COC(=O)[C@]1(C)N[C@H](CN(C)C(=O)Nc2ccc(C)cc2)[C@@H]2C(=O)N(Cc3ccccc3)C(=O)[C@@H]21	25	-8%	2.8µM*	i	-9%
Cc1cnc(C(=O)Nc2cccc3ncccc23)cn1	-3	-7%	2%	-14%	4%
